Assay outcomes (PubChem BioAssay)
A selection: hits, their analogues and other compounds. The true share with any hit is near 2.8%.
LMP1 NFkB inh = inhibitors of Epstein-Barr LMP1-induced NF-kappaB reporter. 0.69% of 350,000 active. LMP1-induced NF-kappaB luciferase reporter cells, luminescence. AID 504558. inhibition, % at 12.5 µM; in the data active = inhibition above about 41%;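 note: 0% = neutral control wells and 100% = reference inhibitor control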
PAX8 reporter = inhibitors of PAX8 transcriptional activity in RMG-I cells | 1.2% of 360,000 active | inhibition, % at 12.6 µM | AID 652154 | RMG-I TPO-luciferase reporter, SteadyGlo, 24 h;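 active = mean replicate inhibition at least 60% with every replicate also reaching 60%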;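 note: luciferase light reporting Pax8 driven TPO promoter activity; plate controls were median of neutral control wells for no effect and mitoxantrone controls for full effect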
Peg3 promoter = reduces Peg3 promoter-driven luciferase expression in HeLa. HeLa PEG-Prom luciferase reporter, luminescence, overnight. inhibition, % at 20 µM. 1.7% of 360,000 active;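 active = inhibition of at least 50% at 20 µM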
HIF-2a block = inhibitors of HIF-2a; 0.72% of 360,000 active; 786-0 RCC cells HIF-2a reporter, luciferase luminescence, overnight; inhibition, % at 18.8 µM; AID 624352;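 active = inhibition of the luminescence signal of 40% or more relative to plate controls, in a single-dose primary screen at 18.75 µM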
TRPM1 prom inh = reduces MITF-dependent TRPM1 promoter luciferase signal. SK-MEL-5 TRPM1 promoter luciferase, 24 h. inhibition, % at 12.5 µM. 0.83% of 330,000 active. AID 488899;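 active = mean inhibition across replicates of 60% or more, whatever share of single replicates reaches that level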
Shn3 inh set2 = Schnurri-3 reporter inhibition in Clone20 osteoblasts; AID 588674; 0.52% of 360,000 active; inhibition, % at 12.5 µM; Clone20 osteoblast Shn3 3'UTR firefly luciferase, 24 h;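 active = mean inhibition of at least 75% with every replicate also reaching 75%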;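 note: 0% = median of neutral control wells and 100% = pilot-screen positive control compound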
Active calls of the source: *; / = no result given.

SMILES | LMP1 NFkB inh | PAX8 reporter | Peg3 promoter | HIF-2a block | TRPM1 prom inh | Shn3 inh set2
Cc1ccc(C)c(NS(=O)(=O)c2ccc(NC(=O)CSc3ccc(Cl)cc3)cc2)c1 | 3.5 | 3.4 | 12.2 | 11.3 | 5.1 | -3.9
Cc1ccc(NC(=S)N(CCCN2CCCC2)Cc2cccn2Cc2ccc(Cl)cc2)cc1C | 7.2 | 0.4 | 101.5* | -26.7 | 22.7 | -9.1
C[C@@H]1CCCCO[C@H](CN(C)C(=O)c2ccccc2)[C@@H](C)CN([C@@H](C)CO)C(=O)c2cc(NC(=O)Nc3ccc(C(F)(F)F)cc3)ccc2O1 | / | 93.7* | / | / | / | /
COC(=O)[C@]12CCCCC=C1N(Cc1ccc3c(c1)OCO3)C(=O)[C@H](CC(=O)N1CCN(C(=O)c3ccco3)CC1)C2 | / | 26.7 | / | 1.3 | / | /
COc1ccc(C#Cc2ccc([C@H]3[C@@H](CO)N4CCCCN(C(=O)c5ccncc5)C[C@H]34)cc2)cc1 | / | -9.7 | / | / | / | /
C[C@H]1CCCCO[C@H](CN(C)C(=O)Nc2cccc3ccccc23)[C@@H](C)CN([C@@H](C)CO)C(=O)c2cc(N(C)C)ccc2O1 | / | 54.0 | / | / | / | /
C[C@H]1CN([C@@H](C)CO)C(=O)Cc2cc(NC(=O)CCC(F)(F)F)ccc2O[C@@H]1CN(C)C(=O)Nc1ccc(F)cc1 | / | -18.2 | / | / | / | /
CC1CN(c2cc(=O)n(-c3ccccc3)c(=O)[nH]2)CC(C)O1 (centres undefined) | 60.6* | -12.9 | 7.4 | 4.2 | 6.2 | -36.6
COc1ccc(C(=O)N=C2CCC(C#N)=C3c4cc(OC)c(OC)cc4CCN23)cc1 | 7.8 | 7.6 | 51.1* | 17.3 | 15.7 | 9.5
O=C(OCC(=O)N1CCCCCC1)c1ccc[nH]c1=O | -1.8 | 7.0 | 0.2 | 3.4 | -15.0 | -10.9
CCCN(C)C[C@H]1OCCCC[C@@H](C)Oc2ccc(NC(=O)Nc3ccc(C(F)(F)F)cc3)cc2C(=O)N([C@H](C)CO)C[C@H]1C | / | 82.3* | / | / | / | /
CCOC(=O)c1ccc(NC(=O)c2ccc(C)c(S(=O)(=O)N3CCOCC3)c2)cc1 | 18.6 | / | 92.8* | 13.8 | 68.8* | 42.2
C[C@H](CO)N1C[C@H](C)[C@@H](CN(C)Cc2ccc(Cl)c(Cl)c2)OCCCC[C@H](C)Oc2ccc(NC(=O)Nc3ccc(C(F)(F)F)cc3)cc2C1=O | / | 84.0* | / | / | / | /
N#CC(C#N)c1ccnc2ccccc12 | 42.5* | -52.2 | 9.9 | -0.4 | / | -15.8
C[C@H](CO)N1C[C@H](C)[C@H](CN(C)Cc2ccc(C(F)(F)F)cc2)OCc2ccccc2-c2c(n(C)c3ccccc23)C1=O | / | 22.5 | / | / | / | /
CC(C)NC(=O)Nc1ccc2c(c1)C(=O)N([C@H](C)CO)C[C@@H](C)[C@@H](CN(C)Cc1ccncc1)OCCCC[C@@H](C)O2 | / | -20.6 | / | / | / | /
C/C=C/c1cnc2c(c1)C(=O)N([C@H](C)CO)C[C@H](C)[C@@H](CN(C)C(=O)Nc1ccc(F)cc1)O2 | / | -2.3 | / | / | / | /
Cc1ccc(Cn2nc(C)c(NC(=O)CSc3nc4c(c(C(F)(F)F)n3)CCc3ccccc3-4)c2C)cc1 | 3.3 | -6.9 | 50.1* | 12.9 | -10.6 | -0.1
COc1cccc(CNC(=O)[C@H]2[C@H](CO)[C@H]3Cn4c(ccc(-c5cncnc5)c4=O)[C@H]3N2C)c1 | / | 2.5 | / | / | / | /
C[C@@H]1CN([C@H](C)CO)C(=O)c2cccc(NC(=O)Nc3ccccc3)c2O[C@H]1CN(C)Cc1ccc2c(c1)OCO2 | / | 5.6 | / | / | / | /
O=C1NCCOC(=O)[C@@H](Cc2ccc(F)cc2)CC/C=C/C[C@@H]1CC(=O)N(CCO)Cc1ccccc1 | 3.4 | 2.7 | -14.0 | 5.5 | -1.6 | 90.9*
NC(COCc1ccccc1)c1csc(NC(=O)Nc2cccc(C(F)(F)F)c2)n1 (centres undefined) | / | 7.5 | 100.4* | 11.6 | / | 58.9
Cc1nn(-c2cc(N3CCCCCC3)ccc2[N+](=O)[O-])c(=O)c2ccccc12 | 3.5 | / | 7.6 | 4.0 | -2.5 | 14.2
Cc1ccc(C(=O)Nc2nnc(SCC(=O)N3CCCc4ccccc43)s2)cc1 | 51.4* | 20.9 | 0.4 | 33.5 | 32.2 | -11.1
Cc1ccc(OCC(O)Cn2c(=N)n(CCN3CCCCC3)c3ccccc32)cc1 (centres undefined) | -38.7 | 36.2 | 78.3* | 19.2 | 24.5 | 80.4
SMILES | LMP1 NFkB inh | PAX8 reporter | Peg3 promoter | HIF-2a block | TRPM1 prom inh | Shn3 inh set2
COC(=O)C1=C(C(=O)OC)[C@@H]2N(C)c3ccccc3[C@@]23C[C@@H](C(=O)OC)N(C(=O)c2cccs2)C3=N1 | -1.2 | 15.3 | 36.3 | 6.4 | 0.3 | -9.1
C=CCNC(=O)[C@@H]1[C@H]2C(=O)O[C@H](c3ccccc3)[C@H](c3ccccc3)N2[C@H](c2ccccc2OCCO)[C@@]12C(=O)N(C(=O)OCCOC)c1ccc(C#CC3=CCCCC3)cc12 | / | 68.0* | / | / | / | /
C/C(=N/NC(=O)c1ccc2nc[nH]c2c1)c1cccs1 | 51.9* | -86.4 | -118.3 | -90.7 | -48.9 | -14.0
C[C@@H]1CN([C@H](C)CO)C(=O)c2cc(NC(=O)Nc3ccc(C(F)(F)F)cc3)ccc2O[C@@H](C)CCCCO[C@@H]1CN(C)C(=O)c1ccccc1 | / | 87.9* | / | / | / | /
CCCCOc1ccc(Br)cc1CSC(=N)N | 0.6 | 30.8 | 105.0* | 13.6 | 14.3 | 91.6*
CCOC(=O)c1ccc(N=c2sc(C(=O)OC)cc(=O)n2-c2ccc(C(=O)OCC)cc2)cc1 | -1.9 | / | 98.9* | 38.9 | 30.4 | 1.9
C[C@@H]1CN([C@@H](C)CO)C(=O)c2cccc(NS(=O)(=O)c3ccc(F)cc3)c2O[C@H]1CN(C)C(=O)Nc1ccc2c(c1)OCO2 | / | 1.9 | / | / | / | /
CN(C)C(=O)c1ccc2c(c1[N+](=O)[O-])C(=O)c1ccccc1C2=O | -13.7 | -14.9 | -88.4 | -138.0 | -12.7 | 1.3
O=C1C=C(N(CCO)Cc2ccccc2)c2ccccc2C1=O | 16.6 | / | 37.8 | -10.9 | 106.5* | -18.6
CC(CCc1ccccc1)NC(=O)COC(=O)c1ccc([N+](=O)[O-])cc1 (centres undefined) | -3.8 | -2.9 | -6.8 | 16.4 | -0.8 | 5.3
Cc1onc(-c2ccccc2)c1C(=O)N/N=C/c1ccc([N+](=O)[O-])s1 | 5.3 | / | 25.3 | 24.0 | 64.9* | -0.8
Cc1cc(C)cc(N=Cc2ccc([N+](=O)[O-])s2)c1 | -7.6 | 2.3 | 50.7* | 8.8 | 28.0 | 10.0
C[C@@H]1CN([C@@H](C)CO)C(=O)c2cc(NC(=O)CCCN(C)C)ccc2O[C@@H](C)CCCCO[C@H]1CN(C)C(=O)CCCN(C)C | / | -26.8 | / | / | / | /
Cc1ccc(S(=O)(=O)N(C)C[C@@H]2OCCCC[C@H](C)Oc3ccc(NC(=O)Nc4ccc(C(F)(F)F)cc4)cc3C(=O)N([C@H](C)CO)C[C@H]2C)cc1 | / | 61.4* | / | / | / | /
COc1ccc([Si](C)(C)[C@H]2[C@H](CCO)O[C@@]3(C(=O)N(Cc4ccc(NC(C)=O)cc4)c4ccccc43)[C@@H]2C)cc1 | / | 111.3* | / | / | / | /
O=c1c2ccccc2ncn1-c1ccc2c(c1)OCCO2 | 0.2 | / | -59.5 | -55.5 | -40.2 | -22.5
Oc1ccc(Nc2nc(-c3ccccc3)nc3ccccc23)cc1 | 2.4 | / | 20.9 | -15.4 | 11.1 | 4.6
CCCCCOc1ccc(CSC(=N)N)cc1[N+](=O)[O-] | -108.6 | / | 106.5* | -120.8 | -4.6 | -45.8
COc1ccc([Si](C)(C)[C@@H]2[C@@H](CCO)O[C@]3(C(=O)N(Cc4ccc(NC(C)=O)cc4)c4ccccc43)[C@H]2C)cc1 | / | 106.7* | / | / | / | /
Cc1csc(NC(=O)CCS(=O)(=O)c2ccc(Br)cc2)n1 | 2.2 | / | 4.2 | 11.0 | 16.7 | -3.7
CC(C)(C)NC(=O)C(c1ccncc1)N(Cc1cccs1)C(=O)Cn1nnc(-c2cccs2)n1 (centres undefined) | 10.2 | / | 62.6* | 19.8 | 13.0 | 4.1
COc1ccc(O)c(/C=N/NC(=O)c2ccc(CSc3nc(C)cc(C)n3)cc2)c1 | 31.1 | 52.5 | 37.5 | 20.6 | / | 88.0*
